# PubChem BioAssay (EPA / NIEHS)
# Inconclusive results are not listed. Activity calls are given as the source filed them. The calls were made as follows, unless noted: active = hit-call score of the fitted dose curve at least 0.9, where 1 is the maximum; inactive = score below 0.9.
# What was measured:
# [1] = read-out: Vascular cell adhesion molecule 1 (VCAM1), VCAM1 (gene 7412); assay: BSK_LPS_VCAM1: BioMAP Diversity Plus: LPS Assay for Vascular cell adhesion molecule 1 (VCAM1) Biomarker Activity (AID 2283086); conditions: primary human HUVEC with PBMC; actives raise or lower the signal
# How it was run: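 Measured by ELISA: VCAM-1 in LPS-activated HUVEC/PBMC co-cultures 24 h after treatment. Values reflect bidirectional fitting with DMSO as baseline.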
# CD38, CD38 (gene 952) = assay: BSK_SAg_CD38: BioMAP Diversity Plus: SAg Assay for CD38 Biomarker Activity (AID 2283087); conditions: primary human HUVEC with PBMC; actives raise or lower the signal
# How it was run: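 Measures CD38 on a human endothelial/PBMC co-culture driven by SEB and TSST-1, 24 h after compound exposure, using ELISA with fluorescence detection; DMSO defines baseline for bidirectional curve fitting.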
# CD40, CD40 (gene 958) = assay: BSK_SAg_CD40: BioMAP Diversity Plus: SAg Assay for CD40 Biomarker Activity (AID 2283088); conditions: primary human HUVEC with PBMC; actives raise or lower the signal
# How it was run: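 Endpoint derived by fitting increases or decreases versus DMSO controls. CD40 is detected by fluorescence ELISA in a human vascular co-culture of endothelium and PBMC at 24 h.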
# CD69, CD69 (gene 969) = assay: BSK_SAg_CD69: BioMAP Diversity Plus: SAg Assay for CD69 Biomarker Activity (AID 2283089); conditions: primary human HUVEC with PBMC; actives raise or lower the signal;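 as to AC50: cell surface CD69 protein quantified by ELISA with fluorescence detection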
# How it was run: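 ELISA, fluorescence read-out: CD69 on human umbilical vein endothelial cell + PBMC co-culture, 24 h post-dosing. Gain or loss of signal fitted bidirectionally against DMSO baseline.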
# [2] = read-out: E-selectin (Homo sapiens) (UniProt P16581); assay: BSK_SAg_Eselectin: BioMAP Diversity Plus: SAg Assay for Eselectin Biomarker Activity (AID 2283091); conditions: primary human HUVEC with PBMC; actives raise or lower the signal
# How it was run: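 Endpoint values derive from bidirectional fitting relative to DMSO, using ELISA-measured E-selectin in a human vascular co-culture (umbilical vein endothelium plus PBMC) sampled 24 h after dosing.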
# [3] = read-out: Monokine induced gamma interferon (MIG), CXCL9 (gene 4283); assay: BSK_SAg_MIG: BioMAP Diversity Plus: SAg Assay for Monokine induced gamma interferon (MIG) Biomarker Activity (AID 2283092); conditions: primary human HUVEC with PBMC; actives raise or lower the signal
# How it was run: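 ELISA readout of MIG/CXCL9; primary human umbilical vein endothelial cells co-cultured with peripheral blood mononuclear cells; 24 h post-dose; gain/loss fit vs DMSO baseline.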
# [4] = BSK_SAg_PBMCCytotoxicity: PBMC Cytotoxicity Assessment in the BioMAP Diversity Plus: SAg Assay (AID 2283093); conditions: primary human HUVEC with PBMC;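 also: fitted both ways against DMSO so a hit may be loss or gain of signal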;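 as to AC50: PBMC superantigen activated with SEB plus TSST-1 one hour after compound addition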
# How it was run: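 PBMC viability by Alamar Blue reduction, fluorescence read at 546/580 nm after 6 h dye exposure. Cells were dosed 1 h before SEB plus TSST-1 activation (20 ng/mL final each), then held 90 h; endothelial/PBMC human co-culture.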
# [5] = read-out: Interleukin-8 (IL8), CXCL8 (gene 3576); assay: BSK_SAg_IL8: BioMAP Diversity Plus: SAg Assay for Interleukin-8 (IL8) Biomarker Activity (AID 2283094); conditions: primary human HUVEC with PBMC; actives raise or lower the signal
# How it was run: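 Primary human endothelial cells with PBMC, exposed 24 h; IL-8 determined by ELISA, analysed bidirectionally relative to DMSO.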
# [6] = BSK_SAg_Proliferation: Cell Proliferation Assessment in the BioMAP Diversity Plus: SAg Assay (AID 2283095); conditions: primary human HUVEC with PBMC;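 also: relative cell number as total protein by SRB absorbance in sub-confluent culture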
# How it was run: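 A human primary co-culture of umbilical vein endothelium and blood mononuclear cells receives compound; relative cell number is quantified at 96 h by SRB staining and 560 nm absorbance, with DMSO-referenced bidirectional curve fitting.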
# [7] = BSK_SAg_SRB: Viability Assessment in the BioMAP Diversity Plus: SAg Assay (AID 2283096); conditions: primary human HUVEC with PBMC;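 also: cells read one day after compound addition; hits may be either gain or loss of signal compared with DMSO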
# How it was run: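 Compounds were added to a human vascular co-culture of umbilical vein endothelium and PBMC. After 24 h, parallel cultures were fixed with 10% TCA, stained with 0.1% sulforhodamine B and read at 560 nm. Gain or loss of signal was fitted relative to DMSO.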
# [8] = molecular target: human CYP4F12, CYP4F12 (gene 66002) (UniProt Q9HCS2); assay: NVS_ADME_hCYP4F12: NovaScreen (NVS) CYP450-related Enzyme Activity (ADME) Assay for human CYP4F12 (AID 2283111; active = hit-call score of the fitted dose curve at least 0.9, where 1 is the maximum)
# How it was run: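 Recombinant enzyme with a fluorescent substrate, signal read at 0.5 h post-dose; activity loss analysed relative to acetonitrile. Compounds first run in duplicate at 10 uM, with follow-up concentration-response testing of actives.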
# [9] = read-out: Monocyte Chemoattractant Protein-1 (MCP1), CCL2 (gene 6347); assay: BSK_SAg_MCP1: BioMAP Diversity Plus: SAg Assay for Monocyte Chemoattractant Protein-1 (MCP1) Biomarker Activity (AID 2283090); conditions: primary human HUVEC with PBMC; actives raise or lower the signal
# How it was run: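 Values derive from bidirectional fitting of ELISA-measured MCP1 against DMSO controls. Readings were taken 24 h after dosing human vascular endothelial cells co-cultured with peripheral blood mononuclear cells under superantigen stimulation.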
# [10] = molecular target: human CYP1A1, CYP1A1 (gene 1543) (UniProt P04798); assay: NVS_ADME_hCYP1A1: NovaScreen (NVS) CYP450-related Enzyme Activity (ADME) Assay for human CYP1A1 (AID 2283100; active = hit-call score of the fitted dose curve at least 0.9, where 1 is the maximum)
# How it was run: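 Inhibition of recombinant CYP1A1 turnover was assessed fluorometrically in a biochemical format 1 h after compound exposure. Testing began at 10 uM in duplicate and progressed to concentration series reaching 20 uM, with on-plate positive and negative controls.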
# [11] = molecular target: human CYP2C9, CYP2C9 (gene 1559) (UniProt P11712); assay: NVS_ADME_hCYP2C9: NovaScreen (NVS) CYP450-related Enzyme Activity (ADME) Assay for human CYP2C9 (AID 2283108; active = hit-call score of the fitted dose curve at least 0.9, where 1 is the maximum)
# How it was run: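 Recombinant human CYP2C9 expressed in SF9 cells, fluorogenic substrate, fluorescence read 0.75 h after dosing. Chemicals first run in duplicate at 10 uM, with actives followed in concentration series; loss of signal versus acetonitrile baseline.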
# [12] = molecular target: Cytochrome P450 3A4 (Homo sapiens) (UniProt P08684); assay: NVS_ADME_hCYP3A4: NovaScreen (NVS) CYP450-related Enzyme Activity (ADME) Assay for human CYP3A4 (AID 2283110; active = hit-call score of the fitted dose curve at least 0.9, where 1 is the maximum)
# How it was run: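 Recombinant CYP3A4 from insect cells, fluorescence enzyme read-out, 0.33 h after chemical addition. Acetonitrile = negative control/baseline. Primary HTS: 10 uM in duplicate; actives re-tested in concentration series.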
# [13] = molecular target: human Acetylcholinesterase (AChE), ACHE (gene 43) (UniProt P22303); assay: NVS_ENZ_hAChE: NovaScreen (NVS) Enzymatic Assay for human Acetylcholinesterase (AChE) (AID 2283129; active = hit-call score of the fitted dose curve at least 0.9, where 1 is the maximum)
# How it was run: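 Actives from a duplicate single-point screen (25 uM) were followed up in concentration series. Enzyme activity read by absorbance (colorimetric) 0.33 hour after dosing, cell-free, normalized to DMSO, with loss of signal scored.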
# [14] = molecular target: Cytochrome P450 2C19 (Homo sapiens) (UniProt P33261); assay: NVS_ADME_hCYP2C19: NovaScreen (NVS) CYP450-related Enzyme Activity (ADME) Assay for human CYP2C19 (AID 2283113; active = hit-call score of the fitted dose curve at least 0.9, where 1 is the maximum;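 also: potency for inhibition seen as loss of fluorescent signal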)
# How it was run: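 Biochemical CYP2C19 inhibition screen: insect-cell recombinant protein plus fluorescent substrate, 1 h, fluorescence intensity. Acetonitrile defined baseline activity. Single 10 uM concentration in duplicate, with concentration-response follow-up for actives.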
# [15] = molecular target: human CYP19A1, CYP19A1 (gene 1588) (UniProt P11511); assay: NVS_ADME_hCYP19A1: NovaScreen (NVS) CYP450-related Enzyme Activity (ADME) Assay for human CYP19A1 (AID 2283098; active = hit-call score of the fitted dose curve at least 0.9, where 1 is the maximum)
# How it was run: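 Fluorescence intensity read-out; activity taken as signal loss relative to acetonitrile vehicle. Extracted enzyme, specific substrate, no cells, 0.5 h exposure. Duplicate single-point screen at 10 uM, then concentration–response follow-up for actives.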
# Sequence of E-selectin (Homo sapiens) (P16581 whole entry, looked up): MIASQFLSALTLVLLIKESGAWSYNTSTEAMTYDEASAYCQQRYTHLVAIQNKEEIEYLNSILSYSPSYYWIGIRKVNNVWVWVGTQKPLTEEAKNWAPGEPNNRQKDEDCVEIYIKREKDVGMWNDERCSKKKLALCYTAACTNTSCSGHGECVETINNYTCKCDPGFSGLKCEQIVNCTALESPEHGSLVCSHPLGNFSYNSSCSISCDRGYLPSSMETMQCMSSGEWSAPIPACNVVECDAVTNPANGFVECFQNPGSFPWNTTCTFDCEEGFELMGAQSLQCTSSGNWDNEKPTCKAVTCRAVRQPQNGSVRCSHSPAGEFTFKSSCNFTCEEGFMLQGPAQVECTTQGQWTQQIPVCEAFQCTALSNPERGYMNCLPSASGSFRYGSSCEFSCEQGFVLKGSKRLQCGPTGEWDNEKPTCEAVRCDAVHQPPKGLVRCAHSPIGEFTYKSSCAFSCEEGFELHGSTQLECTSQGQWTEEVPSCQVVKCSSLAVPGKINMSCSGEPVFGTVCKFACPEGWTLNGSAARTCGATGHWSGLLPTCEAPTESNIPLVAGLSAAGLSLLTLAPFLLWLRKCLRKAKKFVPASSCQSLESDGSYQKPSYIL
# Sequence of human CYP4F12, CYP4F12 (gene 66002) (Q9HCS2 whole entry, looked up): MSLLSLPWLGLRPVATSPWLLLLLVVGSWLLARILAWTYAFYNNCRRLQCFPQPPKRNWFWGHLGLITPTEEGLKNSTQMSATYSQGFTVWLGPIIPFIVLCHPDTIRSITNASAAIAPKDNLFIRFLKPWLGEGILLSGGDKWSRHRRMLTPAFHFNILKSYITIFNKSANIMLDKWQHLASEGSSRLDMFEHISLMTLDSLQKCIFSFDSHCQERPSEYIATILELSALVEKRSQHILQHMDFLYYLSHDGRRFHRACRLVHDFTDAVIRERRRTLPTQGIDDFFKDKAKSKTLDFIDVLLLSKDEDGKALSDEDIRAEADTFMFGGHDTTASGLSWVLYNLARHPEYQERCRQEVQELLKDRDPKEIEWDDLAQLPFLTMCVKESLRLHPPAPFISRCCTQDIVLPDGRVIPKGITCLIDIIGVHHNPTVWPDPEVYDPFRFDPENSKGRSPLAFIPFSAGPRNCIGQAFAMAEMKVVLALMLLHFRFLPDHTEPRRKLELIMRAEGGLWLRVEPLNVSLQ
# Sequence of human CYP19A1, CYP19A1 (gene 1588) (P11511 whole entry, looked up): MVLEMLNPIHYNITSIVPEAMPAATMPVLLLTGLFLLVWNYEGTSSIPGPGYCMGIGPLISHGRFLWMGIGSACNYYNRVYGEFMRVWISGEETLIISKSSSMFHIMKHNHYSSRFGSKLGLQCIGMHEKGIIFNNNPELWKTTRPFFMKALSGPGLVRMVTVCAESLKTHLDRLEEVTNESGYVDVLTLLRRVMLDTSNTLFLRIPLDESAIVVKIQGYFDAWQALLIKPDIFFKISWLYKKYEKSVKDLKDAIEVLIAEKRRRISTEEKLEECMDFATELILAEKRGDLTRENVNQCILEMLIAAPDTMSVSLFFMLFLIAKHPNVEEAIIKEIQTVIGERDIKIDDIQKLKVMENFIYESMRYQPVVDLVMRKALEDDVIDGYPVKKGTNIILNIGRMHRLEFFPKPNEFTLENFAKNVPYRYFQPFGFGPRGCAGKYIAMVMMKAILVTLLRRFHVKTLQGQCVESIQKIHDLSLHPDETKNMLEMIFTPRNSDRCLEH
# Sequence of human CYP1A1, CYP1A1 (gene 1543) (P04798 whole entry, looked up): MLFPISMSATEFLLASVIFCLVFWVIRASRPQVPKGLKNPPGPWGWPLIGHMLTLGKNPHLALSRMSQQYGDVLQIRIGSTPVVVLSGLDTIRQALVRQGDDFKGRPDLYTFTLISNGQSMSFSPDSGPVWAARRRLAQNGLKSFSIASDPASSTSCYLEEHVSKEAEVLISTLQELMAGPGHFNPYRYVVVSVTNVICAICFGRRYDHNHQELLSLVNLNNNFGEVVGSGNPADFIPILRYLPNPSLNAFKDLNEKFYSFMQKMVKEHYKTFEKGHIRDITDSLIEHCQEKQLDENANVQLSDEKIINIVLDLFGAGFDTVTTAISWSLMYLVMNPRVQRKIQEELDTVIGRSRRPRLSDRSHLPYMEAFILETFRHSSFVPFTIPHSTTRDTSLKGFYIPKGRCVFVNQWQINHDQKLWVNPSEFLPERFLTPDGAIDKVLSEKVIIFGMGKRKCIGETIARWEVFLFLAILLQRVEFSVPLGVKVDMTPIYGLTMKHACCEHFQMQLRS
# Sequence of Cytochrome P450 3A4 (Homo sapiens) (P08684 whole entry, looked up): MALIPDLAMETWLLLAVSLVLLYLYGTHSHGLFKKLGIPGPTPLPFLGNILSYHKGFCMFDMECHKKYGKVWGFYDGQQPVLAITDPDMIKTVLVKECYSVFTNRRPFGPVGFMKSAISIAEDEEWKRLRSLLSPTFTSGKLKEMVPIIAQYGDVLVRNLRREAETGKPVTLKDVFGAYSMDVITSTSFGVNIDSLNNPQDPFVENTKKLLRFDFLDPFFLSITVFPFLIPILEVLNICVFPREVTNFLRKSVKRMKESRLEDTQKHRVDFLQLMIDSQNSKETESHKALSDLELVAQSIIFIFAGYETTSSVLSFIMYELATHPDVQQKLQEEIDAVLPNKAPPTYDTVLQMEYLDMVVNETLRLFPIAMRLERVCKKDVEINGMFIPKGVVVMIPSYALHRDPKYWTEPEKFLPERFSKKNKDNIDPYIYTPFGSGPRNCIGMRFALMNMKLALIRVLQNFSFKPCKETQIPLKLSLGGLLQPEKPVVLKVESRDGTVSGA
# Sequence of human Acetylcholinesterase (AChE), ACHE (gene 43) (P22303 whole entry, looked up): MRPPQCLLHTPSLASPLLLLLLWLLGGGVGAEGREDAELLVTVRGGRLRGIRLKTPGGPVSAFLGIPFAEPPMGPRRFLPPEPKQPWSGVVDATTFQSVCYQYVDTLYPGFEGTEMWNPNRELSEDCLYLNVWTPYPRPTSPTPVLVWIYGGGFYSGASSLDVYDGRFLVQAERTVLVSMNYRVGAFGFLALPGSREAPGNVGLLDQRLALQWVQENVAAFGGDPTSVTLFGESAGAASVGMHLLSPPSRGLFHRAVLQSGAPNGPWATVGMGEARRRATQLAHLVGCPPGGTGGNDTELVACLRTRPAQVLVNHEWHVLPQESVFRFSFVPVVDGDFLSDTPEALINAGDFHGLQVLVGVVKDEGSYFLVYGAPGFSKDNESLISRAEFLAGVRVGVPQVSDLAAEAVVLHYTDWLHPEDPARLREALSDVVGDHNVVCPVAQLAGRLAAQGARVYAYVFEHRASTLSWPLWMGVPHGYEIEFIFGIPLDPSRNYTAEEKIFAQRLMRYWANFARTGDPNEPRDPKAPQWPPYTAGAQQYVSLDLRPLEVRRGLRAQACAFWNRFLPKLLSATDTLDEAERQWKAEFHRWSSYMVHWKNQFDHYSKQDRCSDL
# Sequence of human CYP2C9, CYP2C9 (gene 1559) (P11712 whole entry, looked up): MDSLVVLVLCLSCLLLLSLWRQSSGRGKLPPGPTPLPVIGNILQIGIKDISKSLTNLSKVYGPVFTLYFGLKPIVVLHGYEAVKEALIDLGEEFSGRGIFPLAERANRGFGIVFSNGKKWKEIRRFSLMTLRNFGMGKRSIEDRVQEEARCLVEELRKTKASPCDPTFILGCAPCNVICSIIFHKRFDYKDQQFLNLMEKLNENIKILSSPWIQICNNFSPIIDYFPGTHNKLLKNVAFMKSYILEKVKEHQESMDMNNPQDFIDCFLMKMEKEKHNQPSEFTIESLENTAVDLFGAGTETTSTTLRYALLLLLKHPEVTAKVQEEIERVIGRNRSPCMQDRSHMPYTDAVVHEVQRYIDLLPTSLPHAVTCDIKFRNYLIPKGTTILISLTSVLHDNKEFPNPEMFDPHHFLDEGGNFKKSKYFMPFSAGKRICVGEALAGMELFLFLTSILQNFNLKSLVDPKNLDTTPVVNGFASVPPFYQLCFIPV
compound,measurement,setting,value
CCN(CC)CCO,outcome,[1],inactive
same,outcome,"CD38, CD38 (gene 952)",inactive
same,outcome,"CD40, CD40 (gene 958)",inactive
same,outcome,"CD69, CD69 (gene 969)",inactive
same,outcome,[2],inactive
same,outcome,[3],inactive
same,outcome,[4],inactive
same,outcome,[5],inactive
same,outcome,[6],inactive
same,outcome,[7],inactive
Nc1cc(Cl)cc(C(=O)O)c1Cl,outcome,[1],inactive
same,outcome,"CD38, CD38 (gene 952)",inactive
same,outcome,"CD40, CD40 (gene 958)",inactive
same,outcome,"CD69, CD69 (gene 969)",inactive
same,outcome,[2],inactive
same,outcome,[3],inactive
same,outcome,[4],inactive
same,outcome,[5],inactive
same,outcome,[6],inactive
same,outcome,[7],inactive
CCOc1cccc(C2(N3CCN(c4ccccc4)CC3)CCC(C)CC2)c1 (stereo unspecified),outcome,[1],inactive
same,outcome,"CD38, CD38 (gene 952)",inactive
same,outcome,"CD40, CD40 (gene 958)",inactive
same,outcome,"CD69, CD69 (gene 969)",inactive
same,outcome,[2],inactive
same,outcome,[3],inactive
same,outcome,[4],inactive
same,outcome,[5],inactive
same,outcome,[6],inactive
same,outcome,[7],inactive
same,AC50,[8],4.36 µM (active)
c1ccc2c(c1)-c1cccc3cccc-2c13,outcome,[1],inactive
same,outcome,"CD38, CD38 (gene 952)",inactive
same,AC50,"CD40, CD40 (gene 958)",31.2 µM (active)
same,outcome,"CD69, CD69 (gene 969)",inactive
same,AC50,[2],31.6 µM (active)
same,outcome,[3],inactive
same,outcome,[4],inactive
same,AC50,[5],32.2 µM (active)
same,outcome,[6],inactive
same,AC50,[7],29.5 µM (active)
OCCCBr,outcome,[1],inactive
same,outcome,"CD40, CD40 (gene 958)",inactive
same,outcome,"CD69, CD69 (gene 969)",inactive
same,outcome,[9],inactive
same,outcome,[2],inactive
same,outcome,[3],inactive
same,outcome,[4],inactive
same,outcome,[5],inactive
same,outcome,[6],inactive
same,outcome,[7],inactive
O=Cc1ccco1,outcome,[1],inactive
same,outcome,"CD40, CD40 (gene 958)",inactive
same,outcome,"CD69, CD69 (gene 969)",inactive
same,outcome,[9],inactive
same,outcome,[2],inactive
same,outcome,[3],inactive
same,outcome,[4],inactive
same,outcome,[5],inactive
same,outcome,[6],inactive
same,outcome,[7],inactive
Clc1ccc(C(c2ccc(Cl)cc2)C(Cl)(Cl)Cl)cc1,AC50,[1],28.7 µM (active)
same,AC50,"CD40, CD40 (gene 958)",23.2 µM (active)
same,AC50,"CD69, CD69 (gene 969)",25.5 µM (active)
same,AC50,[9],30 µM (active)
same,AC50,[2],38.2 µM (active)
same,AC50,[3],35.1 µM (active)
same,AC50,[4],15.5 µM (active)
same,AC50,[5],17 µM (active)
same,AC50,[6],12.7 µM (active)
same,AC50,[7],21.6 µM (active)
Oc1ccc2ccc3cccc4ccc1c2c34,AC50,[1],35.3 µM (active)
same,AC50,"CD38, CD38 (gene 952)",16.5 µM (active)
same,AC50,"CD40, CD40 (gene 958)",23.3 µM (active)
same,AC50,"CD69, CD69 (gene 969)",31.9 µM (active)
same,AC50,[2],30.7 µM (active)
same,AC50,[3],36.7 µM (active)
same,AC50,[4],8.38 µM (active)
same,AC50,[5],36.1 µM (active)
same,AC50,[6],6.09 µM (active)
same,AC50,[7],30.4 µM (active)
same,AC50,[10],2.84 µM (active)
same,AC50,[11],2.53 µM (active)
same,AC50,[12],6.74 µM (active)
same,AC50,[13],7.92 µM (active)
C[C@]12C=CC3=C4CCC(=O)C=C4CC[C@H]3[C@@H]1CC[C@@H]2O,AC50,[1],10.3 µM (active)
same,AC50,"CD38, CD38 (gene 952)",4.63 µM (active)
same,AC50,"CD40, CD40 (gene 958)",9.73 µM (active)
same,outcome,"CD69, CD69 (gene 969)",inactive
same,outcome,[2],inactive
same,outcome,[3],inactive
same,outcome,[4],inactive
same,outcome,[5],inactive
same,outcome,[6],inactive
same,AC50,[7],7.24 µM (active)
same,AC50,[14],5.75 µM (active)
ClC1=C(Cl)C2(Cl)C3C(Cl)C=CC3C1(Cl)C2(Cl)Cl (stereo unspecified),AC50,[1],33.7 µM (active)
same,AC50,"CD40, CD40 (gene 958)",25.7 µM (active)
same,AC50,"CD69, CD69 (gene 969)",31.8 µM (active)
same,AC50,[9],31.6 µM (active)
same,AC50,[2],31.1 µM (active)
same,AC50,[3],36.8 µM (active)
same,AC50,[4],13 µM (active)
same,AC50,[5],27.9 µM (active)
same,AC50,[6],10.9 µM (active)
same,AC50,[7],31.7 µM (active)
CC(C)(C)OOC(=O)c1ccccc1,outcome,[1],inactive
same,outcome,"CD69, CD69 (gene 969)",inactive
same,outcome,[9],inactive
same,outcome,[2],inactive
same,outcome,[3],inactive
same,outcome,[4],inactive
same,outcome,[5],inactive
same,outcome,[6],inactive
same,outcome,[7],inactive
Clc1ccccc1Cl,outcome,[1],inactive
same,outcome,"CD40, CD40 (gene 958)",inactive
same,outcome,"CD69, CD69 (gene 969)",inactive
same,outcome,[2],inactive
same,outcome,[3],inactive
same,outcome,[4],inactive
same,outcome,[5],inactive
same,outcome,[6],inactive
same,outcome,[7],inactive
same,outcome,[15],inactive
same,AC50,[8],1.91 µM (active)
